Where “and” joins values, the source holds several entries; their conditions need not be identical. Equal entries are not always repeated. Inconclusive results are not listed. Entries that show only a call come without a potency. A structure can be active in one record and inactive in another. Calls of active or inactive are those of the source. Calls come from the whole dose curve; as a rule, active = well fitted curve in the direction sought with a large enough effect in the repeat runs; inconclusive = weak or mixed curves; inactive = no such curve, though single readings can be large; an effect the other way counts as inactive or inconclusive.
Legend:
[1] = qHTS RealTime-Glo MT Cell Viability Assay in HepG2 cells - 40 hour (AID 1224870); note: nearly all actives have a fitted effect of over 50% in size
Procedure, shortened: (§1)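 Real-time viability: cells seeded at 600 per well together with NanoLuc and cell-permeant prosubstrate, compounds added after 5 h incubation. Luminescence tracked at 0, 8, 16, 24, 32 and 40 h of exposure.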

[2] = A CellTox Green Cytotoxicity Assay to monitor cytotoxicity in HEK293 cells - 40 hour (AID 1224871); note: nearly all actives have a fitted effect of over 45% in size; note: potency is the fitted concentration of half-maximal effect
Procedure, shortened: (§2)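 Dead-cell fluorescence measured kinetically: asymmetric cyanine dye, HEK293, 600 cells/well, 5 h settle, 23 nL cpd/DMSO, 37 C, reads 0–40 h every 8 h.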

[3] = qHTS RealTime-Glo MT Cell Viability Assay in HEK293 cells - 16 hour (AID 1224872); note: nearly all actives have a fitted effect of over 50% in size; note: potency is the fitted concentration of half-maximal effect
Procedure, shortened: (§3)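 Nonlytic real-time viability readout: viable cells convert prosubstrate to NanoLuc substrate, giving luminescence proportional to live cell number. HEK293, 600 cells/well, compound added after 5 h, continuous culture at 37 C.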

[4] = qHTS RealTime-Glo MT Cell Viability Assay in HepG2 cells - 8 hour (AID 1224873); note: nearly all actives have a fitted effect of over 55% in size
Procedure, shortened: as §1

[5] = qHTS RealTime-Glo MT Cell Viability Assay in HEK293 cells - 40 hour (AID 1224874); details: RealTime-Glo luminescence; max response: stronger effect = lower value; note: nearly all actives have a fitted effect of over 50% in size; note: potency is the fitted concentration of half-maximal effect
Procedure, shortened: (§4)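 600 HEK293 cells per well, dispensed already mixed with RealTime-Glo MT reagents. Compound dosing came 5 h later. The same wells were read for luminescence at 0, 8, 16, 24, 32 and 40 h of exposure at 37 C.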

[6] = qHTS RealTime-Glo MT Cell Viability Assay in HepG2 cells - 32 hour (AID 1224877); note: nearly all actives have a fitted effect of over 55% in size
Procedure, shortened: (§5)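 Luminescence read-out: viable HepG2 cells reduce a prosubstrate to a NanoLuc substrate, giving a signal proportional to live cell number. Reads taken at 0, 8, 16, 24, 32 and 40 h of compound exposure at 37 C.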

[7] = A CellTox Green Cytotoxicity Assay to monitor cytotoxicity in HepG2 cells - 40 hour (AID 1224879); note: nearly all actives have a fitted effect of over 40% in size; note: potency is the fitted concentration of half-maximal effect
Procedure, shortened: (§6)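 First, HepG2 cells (600/well) mixed with reagent were plated; second, after 5 h at 37 C they received compounds via pintool; third, fluorescence was measured at 0 h through 40 h at 8 h intervals.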

[8] = qHTS RealTime-Glo MT Cell Viability Assay in HEK293 cells - 0 hour (AID 1224880); note: top concentration of the series differs between compounds; nearly all actives have a fitted effect of over 45% in size
Procedure, shortened: as §4

[9] = A CellTox Green Cytotoxicity Assay to monitor cytotoxicity in HEK293 cells - 32 hour (AID 1224881); note: nearly all actives have a fitted effect of over 40% in size; note: potency is the fitted concentration of half-maximal effect
Procedure, shortened: as §2

[10] = A CellTox Green Cytotoxicity Assay to monitor cytotoxicity in HepG2 cells - 0 hour (AID 1224882); note: nearly all actives have a fitted effect of over 35% in size
Procedure, shortened: as §6

[11] = A CellTox Green Cytotoxicity Assay to monitor cytotoxicity in HepG2 cells - 32 hour (AID 1224883); note: nearly all actives have a fitted effect of over 50% in size; note: potency is the fitted concentration of half-maximal effect
Procedure, shortened: as §6

[12] = A CellTox Green Cytotoxicity Assay to monitor cytotoxicity in HEK293 cells - 8 hour (AID 1224884); note: nearly all actives have a fitted effect of over 35% in size; note: potency is the fitted concentration of half-maximal effect
Procedure, shortened: as §2

[13] = qHTS RealTime-Glo MT Cell Viability Assay in HepG2 cells - 16 hour (AID 1224885); note: nearly all actives have a fitted effect of over 50% in size
Procedure, shortened: as §5

[14] = qHTS RealTime-Glo MT Cell Viability Assay in HEK293 cells - 24 hour (AID 1224886); note: nearly all actives have a fitted effect of over 50% in size; note: potency is the fitted concentration of half-maximal effect
Procedure, shortened: as §3

[15] = qHTS RealTime-Glo MT Cell Viability Assay in HEK293 cells - 8 hour (AID 1224887); note: nearly all actives have a fitted effect of over 50% in size; note: potency is the fitted concentration of half-maximal effect
Procedure, shortened: as §4

[16] = A CellTox Green Cytotoxicity Assay to monitor cytotoxicity in HEK293 cells - 16 hour (AID 1224888); note: nearly all actives have a fitted effect of over 35% in size; note: potency is the fitted concentration of half-maximal effect
Procedure, shortened: as §2

[17] = qHTS RealTime-Glo MT Cell Viability Assay in HepG2 cells - 0 hour (AID 1224889); note: nearly all actives have a fitted effect of over 50% in size
Procedure, shortened: as §5

[18] = A CellTox Green Cytotoxicity Assay to monitor cytotoxicity in HepG2 cells - 16 hour (AID 1224876); note: nearly all actives have a fitted effect of over 45% in size
Procedure, shortened: as §6

[19] = A CellTox Green Cytotoxicity Assay to monitor cytotoxicity in HepG2 cells - 24 hour (AID 1224878); note: nearly all actives have a fitted effect of over 45% in size; note: potency is the fitted concentration of half-maximal effect
Procedure, shortened: as §6

[20] = A CellTox Green Cytotoxicity Assay to monitor cytotoxicity in HEK293 cells - 24 hour (AID 1224875)
Procedure, shortened: as §2

Compound: CCCCCCCCOC(=O)c1ccccc1C(=O)OCCCCCCCC
- Potency [1]: inactive
- Potency [2]: inactive
- Potency [3]: inactive
- Potency [4]: inactive
- max response [5]: 2.33% (inactive) and -2.33% (inactive)
- Potency [6]: inactive
- Potency [7]: inactive
- Potency [8]: inactive
- Potency [9]: inactive
- Potency [10]: inactive
- Potency [11]: inactive
- Potency [12]: inactive
- Potency [13]: inactive
- Potency [14]: inactive
- Potency [15]: inactive
- Potency [16]: inactive
- Potency [17]: inactive

Compound: ClC1C(Cl)C(Cl)C(Cl)C(Cl)C1Cl (stereo unspecified)
- Potency [1]: inactive
- Potency [3]: inactive and 49 µM (active)
- Potency [4]: inactive
- Potency [5]: 54.9 µM (active)
- Potency [18]: inactive
- Potency [6]: inactive
- Potency [7]: inactive and 38.9 µM (active)
- Potency [8]: inactive
- Potency [10]: inactive
- Potency [11]: inactive and 43.6 µM (active)
- Potency [12]: inactive and 43.6 µM (active)
- Potency [13]: inactive
- Potency [14]: inactive and 49 µM (active)
- Potency [15]: inactive and 49 µM (active)
- Potency [17]: inactive

Compound: C#C[C@]1(O)CC[C@H]2[C@@H]3CCC4=CC(=O)CC[C@]4(C)[C@H]3CC[C@@]21C
- Potency [1]: inactive
- Potency [2]: 49 µM (active)
- Potency [3]: inactive
- Potency [4]: inactive
- max response [5]: -4.36% (inactive) and -16.3% (inactive)
- Potency [6]: inactive
- Potency [8]: inactive
- Potency [9]: 49 µM (active)
- Potency [10]: inactive
- Potency [11]: inactive
- Potency [12]: inactive
- Potency [13]: inactive
- Potency [14]: inactive
- Potency [15]: inactive
- Potency [16]: inactive

Compound: COc1ccc(C(CN(C)C)C2(O)CCCCC2)cc1 (stereo unspecified)
- Potency [1]: inactive
- Potency [2]: inactive
- Potency [3]: inactive
- Potency [4]: inactive
- max response [5]: -15.6% (inactive) and -9.44% (inactive)
- Potency [6]: inactive
- Potency [19]: inactive
- Potency [7]: inactive
- Potency [9]: inactive
- Potency [10]: inactive
- Potency [11]: inactive
- Potency [12]: inactive
- Potency [13]: inactive
- Potency [14]: inactive
- Potency [15]: inactive
- Potency [16]: inactive
- Potency [17]: inactive

Compound: O=[N+]([O-])c1c(Cl)c(Cl)c(Cl)c(Cl)c1Cl
- Potency [1]: inactive
- Potency [2]: 21.8 µM (active) and inactive
- Potency [3]: inactive
- Potency [4]: inactive
- max response [5]: 2.95% (inactive) and 16.6% (inactive)
- Potency [6]: inactive
- Potency [19]: inactive
- Potency [7]: inactive
- Potency [8]: inactive
- Potency [9]: 21.8 µM (active) and inactive
- Potency [10]: inactive
- Potency [11]: inactive
- Potency [12]: inactive
- Potency [13]: inactive
- Potency [14]: inactive
- Potency [15]: inactive
- Potency [16]: inactive
- Potency [17]: inactive

Compound: Cc1ccc2c(c1N)C(=O)c1ccccc1C2=O
- Potency [1]: inactive
- Potency [2]: inactive
- Potency [3]: 8.62 µM (active) and 8.71 µM (active)
- Potency [5]: 9.67 µM (active) and 6.92 µM (active)
- Potency [18]: inactive
- Potency [6]: inactive
- Potency [19]: inactive
- Potency [7]: inactive
- Potency [8]: inactive
- Potency [9]: inactive
- Potency [10]: inactive
- Potency [11]: inactive
- Potency [12]: inactive
- Potency [13]: inactive
- Potency [14]: 9.67 µM (active) and 7.76 µM (active)
- Potency [15]: 7.68 µM (active) and 6.92 µM (active)
- Potency [16]: inactive
- Potency [17]: inactive

Compound: CCC(C)(c1ccc(O)cc1)c1ccc(O)cc1
- Potency [1]: inactive
- Potency [2]: inactive
- Potency [4]: inactive
- Potency [5]: 24.5 µM (active) and 43.6 µM (active)
- Potency [20]: inactive
- Potency [18]: inactive
- Potency [6]: inactive
- Potency [19]: inactive
- Potency [7]: inactive
- Potency [8]: inactive
- Potency [9]: inactive
- Potency [10]: inactive
- Potency [11]: inactive
- Potency [12]: inactive
- Potency [13]: inactive
- Potency [15]: inactive
- Potency [16]: inactive
- Potency [17]: inactive

Compound: O=C(NC(=O)c1c(F)cccc1F)Nc1ccc(Cl)cc1
- Potency [1]: inactive
- Potency [2]: inactive
- Potency [3]: inactive
- Potency [4]: inactive
- Potency [20]: inactive
- Potency [18]: inactive
- Potency [6]: inactive
- Potency [7]: inactive
- Potency [9]: inactive
- Potency [10]: inactive
- Potency [11]: inactive
- Potency [12]: inactive
- Potency [13]: inactive
- Potency [15]: inactive
- Potency [16]: inactive
- Potency [17]: inactive

Compound: Oc1c(Cl)c(Cl)c(Cl)c(Cl)c1Cl
- Potency [1]: inactive
- Potency [2]: inactive
- Potency [3]: inactive
- Potency [4]: inactive
- Potency [18]: inactive
- Potency [6]: inactive
- Potency [19]: inactive
- Potency [7]: inactive
- Potency [9]: inactive
- Potency [10]: inactive
- Potency [11]: inactive
- Potency [12]: inactive
- Potency [13]: inactive
- Potency [14]: inactive
- Potency [15]: inactive
- Potency [16]: inactive
- Potency [17]: inactive

Compound: Oc1ccc(-c2ccccc2)cc1
- Potency [1]: inactive
- Potency [2]: 19.2 µM (active)
- Potency [4]: inactive
- Potency [6]: inactive
- Potency [19]: inactive and 49 µM (active)
- Potency [7]: inactive and 49 µM (active)
- Potency [8]: inactive
- Potency [9]: 24.2 µM (active) and inactive
- Potency [10]: inactive
- Potency [11]: inactive and 49 µM (active)
- Potency [12]: inactive
- Potency [13]: inactive
- Potency [14]: 21.9 µM (active)
- Potency [16]: inactive
- Potency [17]: inactive

Compound: CC(C)N(C(=O)SCC(Cl)=C(Cl)Cl)C(C)C
- Potency [1]: inactive
- Potency [2]: inactive
- Potency [3]: inactive
- Potency [4]: inactive
- max response [5]: -12% (inactive) and 19.1% (inactive)
- Potency [6]: inactive
- Potency [7]: inactive
- Potency [8]: inactive
- Potency [9]: inactive
- Potency [10]: inactive
- Potency [11]: inactive
- Potency [12]: inactive
- Potency [13]: inactive
- Potency [14]: inactive
- Potency [15]: inactive
- Potency [16]: inactive
- Potency [17]: inactive

Compound: CC(C)(OOC(C)(C)c1ccccc1)c1ccccc1
- Potency [1]: inactive
- Potency [2]: 24.2 µM (active) and 49 µM (active)
- Potency [3]: inactive
- Potency [4]: inactive
- max response [5]: -13.8% (inactive) and -15.4% (inactive)
- Potency [6]: inactive
- Potency [7]: inactive
- Potency [8]: inactive
- Potency [9]: 24.2 µM (active) and 49 µM (active)
- Potency [10]: inactive
- Potency [11]: inactive
- Potency [12]: inactive
- Potency [13]: inactive
- Potency [14]: inactive
- Potency [15]: inactive
- Potency [16]: 43.6 µM (active)
- Potency [17]: inactive

Compound: CCCCCCCCCCCOC(=O)c1ccccc1C(=O)OCCCCCCCCCCC
- Potency [1]: inactive
- Potency [2]: inactive
- Potency [3]: inactive
- Potency [4]: inactive
- max response [5]: 1.36% (inactive) and 2.6% (inactive)
- Potency [6]: inactive
- Potency [7]: inactive
- Potency [9]: inactive
- Potency [10]: inactive
- Potency [11]: inactive
- Potency [12]: inactive
- Potency [13]: inactive
- Potency [14]: inactive
- Potency [15]: inactive
- Potency [16]: inactive
- Potency [17]: inactive
